In the library only some 19% were active in any assay of this set; here they are far more common.
uPA generation = blocks generation of uPA at the cell surface; cell surface uPA generation assay, qHTS; Potency, µM (highest dose often 38.3 µM), for inactives: at the highest dose activity change, negative = inhibition, actives largely listed as inhibitors; 330,000 tested, 0.31% active; active means well fitted inhibition curve with a large enough effect; inconclusive means small, poorly fitted or top-dose-only effect; inactive means no such curve, though single readings can be large or run the other way; tested in mouse RAW 264.7 cells; further: potency means the concentration at half of the fitted maximal effect; nearly all actives have a fitted effect of over 55% in size
TDP1 cell CPT = growth inhibition of DT40 Tdp1-/-;hTDP1 cells with camptothecin (screen for TDP1 inhibitors); chicken DT40 Tdp1-/-;hTDP1 cells + 20 nM CPT, ATP luminescence, 48 h; AID 686979; 420,000 tested, 12% active; Potency, µM (doses to about 46.2 µM), for the others: at the top dose activity change, negative = growth inhibition, hits mostly inhibitors; further: potency means the concentration at half of the fitted maximal effect; nearly all actives have a fitted effect of over 55% in size
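Chicken DT40 Tdp1-/- cells complemented with human TDP1, 400 cells/well, exposed to compounds plus 20 nM camptothecin for at least 48 h at 37 C; viability read as ATP content by CellTiter-Glo luminescence.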
IL1B secr inh = inhibitors of inflammasome signaling (IL-1 beta secretion) | THP-1 LPS/ATP IL-1B secretion, AlphaLISA, 16 h; hits give low values | activity change, % at 57.5 µM | 360,000 tested, 4.7% active | AID 743279; in the data active means activity change below about -50%; inconclusive means mostly about -30% to -49%
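Secreted IL-1B measured by AlphaLISA bead assay after 16 h compound exposure of THP-1 cells; compounds (final up to 57.5 uM) added 1 h before LPS (250 ng/mL) and ATP (1.25 mM) stimulation; lower signal means less secretion.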
HT1080-NT tox = kills 2HG-producing HT-1080-NT fibrosarcoma cells; HT-1080-NT fibrosarcoma viability, CellTiter-Glo ATP luminescence, 48 h; Potency, µM (series often up to 46.1 µM), for inactives: at the top dose activity, negative = less viability, most hits filed as cytotoxic; AID 686970; 360,000 tested, 1.6% active;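 further: NT is the 2HG producing partner of a matched IDH1 knockdown line; potency means the concentration at half of the fitted maximal effect; 0% = DMSO-treated cells and -100% = media-only wells without cells; nearly all actives have a fitted effect of over 55% in size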
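Compounds were tested in concentration-response format on HT-1080-NT cells for 48 hours at 37 degrees C. Cell viability came from CellTiter-Glo luminescence; curves were classified by r2, response magnitude and activity.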
HT1080 IDH1KD tx = kills HT-1080 cells with IDH1 knockdown; HT-1080 IDH1 knockdown viability, ATP luminescence, 48 h; Potency, µM (titrated, usually from 46.1 µM), without a hit: at the top dose activity, negative = toxicity, actives largely listed as cytotoxic; AID 686971; 360,000 tested, 2% active;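 further: potency means the concentration at half of the fitted maximal effect; 0% = DMSO wells and -100% = cell-free medium wells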
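After a 2 h attachment period, IDH1KD HT-1080 cells took pin-transferred compound for 48 h at 37 °C; ATP-based luminescence after 10 min room-temperature reagent incubation reported viability.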
DT40 TDP1 no CPT = qHTS for Inhibitors of human tyrosyl-DNA phosphodiesterase 1 (TDP1): qHTS in cells in absence of CPT | Potency, µM (highest dose often 46.2 µM), for the others: at the highest dose activity change, negative = growth inhibition, most hits filed as inhibitors | AID 686978, 2013 | 420,000 tested, 15% active | DT40 Tdp1-/- hTDP1 cells, no CPT, ATP luminescence, 48 h; further: potency means the concentration at half of the fitted maximal effect; nearly all actives have a fitted effect of over 55% in size
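Luminescent ATP content (CellTiter-Glo) served as the growth readout. Knockout chicken DT40 cells expressing human TDP1 were exposed to compounds without camptothecin for a minimum 48 hr at 37 °C.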
Starred values were filed as active, the others as inactive; i = inactive; ? = inconclusive; . = no result given. Unless noted, the call rests on the fitted dose curve; in most records, active means well fitted curve in the direction sought with a large enough effect; inconclusive means small, poorly fitted or top-dose-only effect, or another doubt; inactive means no such curve, though single readings can be large; an effect the other way counts as inactive or inconclusive. Unless noted, on the % scale 0 is the no-effect control and ±100 the full control effect.

SMILES | uPA generation | TDP1 cell CPT | IL1B secr inh | HT1080-NT tox | HT1080 IDH1KD tx | DT40 TDP1 no CPT
COc1cccc(Nc2ncnc3ccc(Br)cc23)c1 | . | ? | 14 | -1% | -13% | 21µM*
COc1ccc(NS(=O)(=O)c2cc(NC(=O)c3cccs3)ccc2N2CCCC2)cc1 | 0% | ? | -8 | 10% | 0% | 21µM*
CC(=O)Nc1nnc(SCC(=O)N2CCCc3ccccc32)s1 | 5% | 1% | 16 | -1% | 1% | 0%
O=c1c2c3c(sc2n(Cc2ccc(F)cc2Cl)c(=O)n1-c1ccc(Cl)cc1)CCC3 | . | -12% | . | . | . | -11%
COc1ccc(C(=O)NCCc2nc3ccccc3[nH]2)cc1 | . | -19% | . | . | . | -3%
Cc1ccc2[nH]c(=O)c(CN(C(=O)c3cccs3)c3ccccc3)cc2c1 | -1% | ? | 1 | -3% | -11% | 16µM*
COc1ccc2sc3cccc(NCCN(C)C)c3c(=O)c2c1 | . | 13µM* | -7 | 16µM* | 16µM* | 10µM*
Cc1cc(C)cc(OC(C)C(=O)NCCCn2ccnc2)c1 (stereo not drawn) | -3% | 6% | 10 | -2% | -1% | 0%
COc1ccc(Cl)cc1S(=O)(=O)NC(C)c1cnn(-c2ccccn2)c1C (stereo not drawn) | . | -25% | 11 | -5% | -3% | ?
CS(=O)(=O)/C(C#N)=C/c1cccn1S(=O)(=O)c1cccc2ccccc12 | . | 16µM* | 29 | 11% | -3% | 16µM*
CC(C(=O)O)n1c2ccccc2c2cnn(C)c(=O)c21 (stereo not drawn) | 3% | -21% | 0 | -7% | 2% | 20%
COc1cccc(-c2cc(C(F)(F)F)nc(NCc3ccco3)n2)c1 | -2% | -11% | 5 | 16% | 2% | -20%
Cc1ccc(S(=O)(=O)NN=C2CC3CCC2(C)C3(C)C)cc1 (stereo not drawn) | 0% | ? | 32 | -5% | -4% | ?
CCCSc1ccc([C@H]2N[C@@](CC(C)C)(C(=O)OC)[C@H]3C(=O)N(C)C(=O)[C@@H]23)cc1 | 4% | ? | -21 | 6% | 3% | ?
C#CCOc1ccc(Cl)cc1/C=C1/C(=O)ON=C1C | -5% | 23µM* | 50 | -29% | -9% | ?
COc1ccccc1CNC(=O)C1CCCN(S(=O)(=O)c2cccc3nsnc23)C1 (stereo not drawn) | 0% | ? | -25 | -6% | -6% | ?
COc1ccc(NC(=S)NC2CCCCCC2)c(OC)c1 | -3% | ? | -7 | 20% | 3% | 23µM*
CC(C)C[C@H]1CN=C(Nc2ccccc2)N1CCC1CCCCC1 | -22% | ? | -7 | -2% | 0% | 16µM*
COc1ccc(Cc2c(C3CCCCC3)nc3c(Cl)cc(C(F)(F)F)cn23)c(C)c1 | . | 18µM* | 1 | ? | ? | ?
COc1ccc(Br)cc1CN1CCN(C(=O)c2ccc(F)cc2)CC1 | -1% | ? | 0 | -6% | -10% | 21µM*
CO/N=C(/C(=O)N[C@@H]1C(=O)N2C(C(=O)O)=C(COC(N)=O)CS[C@H]12)c1ccco1 | . | ? | . | . | . | 11%
O=C(COC(=O)c1ccc(F)cc1F)Nc1ccc2c(c1)OCO2 | . | -21% | 1 | 1% | -1% | -23%
O=C1c2ccccc2C(c2nnnn2Cc2ccccc2)N1C1CC1 (stereo not drawn) | . | 5% | 21 | 6% | 5% | -7%
O=C1c2ccccc2C(O)(c2ccccc2)N1c1ccc([N+](=O)[O-])cc1Cl (stereo not drawn) | -1% | -8% | 10 | 1% | 0% | -19%
COc1ccc(NC(=S)NCCCCCC(=O)C[N+](=O)[O-])cc1 | 0% | -20% | -26 | -27% | -24% | -3%
SMILES | uPA generation | TDP1 cell CPT | IL1B secr inh | HT1080-NT tox | HT1080 IDH1KD tx | DT40 TDP1 no CPT
CCCC(c1nnnn1Cc1ccc(OC)cc1)N1CCN(c2ccccc2OC)CC1 (stereo not drawn) | -2% | ? | 8 | -13% | -17% | 21µM*
Nc1ncnc2nc(SCCOc3ccc(Cl)cc3)[nH]c12 | 1% | -9% | 20 | -3% | -6% | -17%
O=C(CO)c1c[nH]c2ccccc12 | . | -2% | . | . | . | 6%
O=C(NC1C2CC3CC(C2)CC1C3)C1CCCCC1 (stereo not drawn) | -3% | 3% | 25 | 12% | 7% | -12%
C=C[C@]1(C)C=C2C(=O)[C@@]3(O)OC(=O)[C@@]4(CCCC(C)(C)[C@H]34)[C@@]2(O)CC1 | . | 0.65µM* | -113* | 2.9µM* | 2.9µM* | 1.6µM*
Cc1cccc(N2CCN(C(=O)c3ccc(-n4cncn4)c([N+](=O)[O-])c3)CC2)c1C | -13% | 21µM* | -14 | 7% | 1% | -26%
CC1=Nc2cc(C(=O)NCCc3ccc(Cl)cc3)ccc2Sc2ccc(C)cc21 | . | 6.5µM* | . | . | . | 6.5µM*
O=C(Cn1c(=O)n(-c2ccccc2)c(=O)c2ccc(C(=O)NCc3ccc4c(c3)OCO4)cc21)Nc1ccc(Br)cc1F | . | ? | . | . | . | 15µM*
CN(C(=O)c1nn(C)c2c1CS(=O)(=O)c1ccccc1-2)c1cccc(Cl)c1 | -10% | -11% | 1 | 9% | 6% | ?
OC(c1cccc(F)c1)c1ncc(-c2ccc(C(F)(F)F)cc2)[nH]1 (stereo not drawn) | . | ? | -16 | -30% | ? | 16µM*
Cc1cccc(C)c1N1C(=O)c2ccccc2NC(=O)C1C(=O)NCC(C)C (stereo not drawn) | . | -5% | 2 | 9% | -1% | 5%
CC1=C(C(=O)NCc2cccc(Cl)c2)C2(CCCCCC2)OC1=O | . | ? | . | . | . | 1.8µM*
Cc1cc(C)nc(NNS(=O)(=O)c2ccc(F)c(Cl)c2)n1 | -14% | 23µM* | 23 | -13% | -4% | ?
CC1CCc2c(c3ccccc3n2C(=O)CCl)C1 (stereo not drawn) | -3% | ? | -60* | -18% | -12% | ?
CC(C)c1ccc(NC(=O)C2CSC3(C)CCC(=O)N23)cc1 (stereo not drawn) | 4% | ? | 6 | -4% | -4% | -7%
O=C(OCCN1C(=O)c2ccccc2C1=O)c1cc(S(=O)(=O)N2CCOCC2)ccc1Cl | -3% | 9% | -17 | 1% | -1% | 3%
